Test results as given in PubChem BioAssay AID1159580 (chemical genetic matrix, 2015).
In all, about 5,500 compounds went through this assay and about 2,000 (36%) were called active. About 18% were inconclusive and are not listed. Rule as the data show it: active = normalized growth mostly below about 0.91 (no sharp cut-off); inconclusive = no clear call, values can overlap the other calls; inactive = mostly above about 0.92. The list shows a part of the results.

Assay: chemical genetic growth profiling, strain panel (AID 1159580);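 also: tested at 20 µM; growth read once vehicle control cultures reached saturation at 30 °C; 1 = growth at the plate median or of vehicle wells; lower values mean less growth of the strain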
Conditions: S. cerevisiae deletion strains, growth OD

Measured: normalized growth

CCn1cc(C(=O)O)c(=O)c2ccc(Cc3ccccc3)nc21
inactive: locus YAL013W, strain DEP1, active compounds read low 1.03 | locus YAL040C, strain CLN3, active compounds read low 1 | locus YCL061C, strain MRC1 (second series), active compounds read low 1.01 | locus YDR363W, strain ESC2, active compounds read low 1.01 | locus YER002W, strain NOP16, active compounds read low 0.964 | locus YGR078C, strain PAC10, active compounds read low 0.971 | locus YJR075W, strain HOC1, active compounds read low 1.02 | locus YMR263W, strain SAP30, active compounds read low 1 | locus YMR307W, strain GAS1, active compounds read low 1 | locus YNL128W, strain TEP1, active compounds read low 0.988 | locus YNL153C, strain GIM3, active compounds read low 0.923 | locus YNL175C, strain NOP13, active compounds read low 0.972 | locus YNL197C, strain WHI3, active compounds read low 0.942 | locus YNL224C, strain SQS1, active compounds read low 0.965 | locus YNL322C, strain KRE1, active compounds read low 0.991 | locus YOR083W, strain WHI5 (second series), active compounds read low 1.09 | locus YPL241C, strain CIN2, active compounds read low 1.01
